DT40 TDP1 no CPT: qHTS for Inhibitors of human tyrosyl-DNA phosphodiesterase 1 (TDP1): qHTS in cells in absence of CPT. DT40 Tdp1-/- hTDP1 cells, no CPT, ATP luminescence, 48 h. Potency, µM (highest dose often 46.2 µM), for the others: at the highest dose activity change, negative = growth inhibition, hits mostly inhibitors. 420,000 tested, 15% active. AID 686978, 2013; further: potency means the concentration at half of the fitted maximal effect; nearly all actives have a fitted effect of over 55% in size
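Readout: luminescence from CellTiter-Glo after 30 min in the dark at RT. Cells: DT40 Tdp1-/- with stable hTDP1, 400/well. Exposure: compounds alone, ≥48 hr, 37 °C.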
DT40 TDP1 CPT: DT40-hTDP1 cell growth loss with CPT | 420,000 tested, 12% active | chicken DT40 Tdp1-/-;hTDP1 cells + 20 nM CPT, ATP luminescence, 48 h | Potency, µM (doses to about 46.2 µM), for the others: at the highest dose activity change, negative = growth inhibition, most hits filed as inhibitors; further: potency means the concentration at half of the fitted maximal effect; nearly all actives have a fitted effect of over 55% in size
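Chicken DT40 Tdp1-/- cells complemented with human TDP1, 400 cells/well, exposed to compounds plus 20 nM camptothecin for at least 48 h at 37 C; viability read as ATP content by CellTiter-Glo luminescence.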
ELG1 DNA repair: inhibitors of ELG1-dependent DNA repair in HEK293T cells; Potency, µM (series often up to 46.1 µM), for the others: at the top dose activity change, negative = inhibition, usual class: inhibitors; 330,000 tested, 2.3% active; AID 504467; HEK293T ELG1-luciferase reporter, luminescence, 16 h; DNA damage induced by 5-fluorouridine; further: potency means the concentration at half of the fitted maximal effect; nearly all actives have a fitted effect of over 55% in size
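In this reporter screen, reduction of luminescence relative to DMSO vehicle indicated activity. Compounds and 5-fluorouridine were added together to 2,000 cells per well, incubated for 16 hr at 37 °C, then developed with ONE-Glo.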
IL-1B inflam inh: inflammasome signaling inhibition, IL-1 beta readout. THP-1 LPS/ATP IL-1B secretion, AlphaLISA, 16 h; stronger effect = lower value. activity change, % at 57.5 µM. 360,000 tested, 4.7% active. AID 743279; in the data active means activity change below about -50%; inconclusive means mostly about -30% to -49%
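THP-1 cells pretreated 1 hr with compounds (up to 57.5 uM final), then stimulated with LPS (250 ng/mL final) plus ATP (1.25 mM final); secreted IL-1B measured by AlphaLISA after 16 hr, decreased signal indicating inhibition.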
HT1080-NT tox: kills 2HG-producing HT-1080-NT fibrosarcoma cells. HT-1080-NT fibrosarcoma viability, CellTiter-Glo ATP luminescence, 48 h. Potency, µM (doses to about 46.1 µM), without a hit: at the highest dose activity, negative = less viability, actives largely listed as cytotoxic. 360,000 tested, 1.6% active. AID 686970;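 further: NT is the 2HG producing partner of a matched IDH1 knockdown line; potency means the concentration at half of the fitted maximal effect; 0% = DMSO-treated cells and -100% = media-only wells without cells; nearly all actives have a fitted effect of over 55% in size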
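A 48-hour cytotoxicity screen used HT-1080-NT cells plated 2 hours before compound delivery. ATP-based CellTiter-Glo luminescence measured viability, normalized to DMSO and no-cell controls.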
HT1080 IDH1KD tx: toxicity to HT-1080 IDH1 knockdown cells (counter line) | 360,000 tested, 2% active | HT-1080 IDH1 knockdown viability, ATP luminescence, 48 h | Potency, µM (doses to about 46.1 µM), inactives show top-dose activity, negative = toxicity, hits mostly cytotoxic;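 further: potency means the concentration at half of the fitted maximal effect; 0% = DMSO wells and -100% = cell-free medium wells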
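IDH1KD HT-1080 cells, 750/well, RPMI + 5% FBS; compound pinned after 2 h settling; 48 h, 37 °C; CellTiter-Glo luminescence; % activity normalised to DMSO and no-cell wells; curves fitted, classed by r2 and efficacy.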
Numbers without * were called inactive; ? = inconclusive; / = no result shown. This is a sample that favours compounds with a hit; in the whole collection about 19% have one here. Unless noted, the call rests on the fitted dose curve; in most records, active means well fitted curve in the direction sought with a large enough effect; inconclusive means small, poorly fitted or top-dose-only effect, or another doubt; inactive means no such curve, though single readings can be large; an effect the other way counts as inactive or inconclusive. Unless noted, on the % scale 0 is the no-effect control and ±100 the full control effect.

SMILES | DT40 TDP1 no CPT | DT40 TDP1 CPT | ELG1 DNA repair | IL-1B inflam inh | HT1080-NT tox | HT1080 IDH1KD tx
Cc1cc(Cl)nc(-n2nc(C)cc2C)n1 | -16.3% | 5.9% | ? | -5.5 | 12.6% | 9.3%
CC(=O)c1ccc(N2CCN(C(=O)C3CCN(S(=O)(=O)c4c(C)noc4/C=C/c4ccccc4F)CC3)CC2)cc1 | 10.3µM* | ? | / | / | / | /
O=C(COc1ccc(Cl)cc1)N1N=C(c2cccs2)CC1c1ccco1 (configuration not stated) | 16.4µM* | 25.9µM* | / | -10.2 | -14.8% | -4.7%
O=C(c1ccco1)N1CCN(Cc2nnc(-c3ccccc3F)o2)CC1 | -20.5% | 9.4% | 6.3% | 3.8 | 15.8% | 6.4%
CCCSc1nc(=O)c2c(n1C)NC(=O)CC2c1cccc(F)c1F (configuration not stated) | -8.7% | -5.3% | / | / | / | /
COc1cc2oc(=O)cc(-c3ccc(-c4ccc(C(F)(F)F)cc4)cc3)c2c(OC)c1OC | ? | ? | 7.9% | 30.7 | 1.8% | 0.9%
CC(C)CC(NC(=O)OC(C)(C)C)c1cn([C@@H](CCC(=O)OC(C)(C)C)C(=O)N2CCN(C(=O)OC(C)(C)C)CC2)nn1 (some centres not stated) | 16.4µM* | 16.4µM* | -2.3% | -5.3 | 3.7% | 11.8%
COc1cc(/C=C/C(=O)OC2CC3CCC2(C)C3(C)C)ccc1O (configuration not stated) | 16.4µM* | 18.4µM* | ? | 11.4 | -16.2% | ?
CCC(c1nnnn1Cc1ccc2c(c1)OCO2)N1CCN(c2ccc(F)cc2)CC1 (configuration not stated) | ? | 20.6µM* | ? | -14.4 | -28.7% | -19.5%
Cc1ccc(OCCN2C(=O)c3ccccc3C2=O)c(C)c1 | -8.2% | 25.2% | 28.7% | 9.0 | 7.4% | 1.7%
O=C(Nc1nc2ccccc2[nH]1)c1cccc(Cl)c1 | ? | ? | ? | -2.6 | -3.7% | -7.2%
O=C(Nc1cc(S(=O)(=O)N2CCOCC2)ccc1O)c1ccc(NS(=O)(=O)c2ccc(Cl)s2)cc1 | -17.8% | 7.8% | 22.6% | 14.8 | -0.8% | -2.6%
CCN(CC)CCCN(C(=O)c1cccs1)c1nc(-c2ccc(OC)cc2)cs1 | 20.6µM* | 18.4µM* | -3.9% | ? | ? | ?
COc1ccc(S(=O)(=O)N2CCc3cc4c(cc3C2C)OCCCO4)cc1 (configuration not stated) | ? | 16.4µM* | -5.3% | 22.3 | -13.0% | -11.5%
CN(CC(=O)Nc1ccc(SC(F)F)cc1)C1CCCCC1 | -0.5% | 8.0% | -0.3% | -6.6 | -16.5% | -6.8%
CCc1ccc(NC(=O)c2cc(S(=O)(=O)N3CCCC3)c[nH]2)cc1 | 23.1µM* | ? | -25.5% | -5.8 | -5.0% | -11.8%
COc1ccc(N(C(=O)c2snc(C(N)=O)c2N)C(C(=O)NC2CCCCC2)c2ccc(C)o2)cc1 (configuration not stated) | 16.4µM* | ? | -1.4% | -50.3* | ? | -7.6%
NC(=S)NN=C1CCCCCCCCCC1 | 10.3µM* | 3.66µM* | / | -1.0 | 5.3% | -5.7%
O=C(/C=C/c1ccco1)Nc1ccc2c(c1)OCCO2 | -17.1% | -16.3% | ? | -70.3* | 9.8% | 9.1%
Cc1ccc([C@@H]2CC=C(C(=O)O)CN2S(=O)(=O)c2ccc(C)cc2)cc1 | 0.3% | -2.1% | 7.6% | 53.6 | 3.2% | 7.4%
Cc1ccc(C(O)c2ncc(-c3ccc(Cl)cc3)[nH]2)cc1 (configuration not stated) | ? | ? | / | -14.0 | -29.0% | ?
COc1ccc2c(c1)-c1nc(-n3ncc(C(=O)N(C)CC4CCCN(C)C4)c3C3CC3)ncc1CC2 (configuration not stated) | -11.5% | 16.0% | / | / | / | /
Clc1ccc(CON/C=N/c2ncnc3sccc23)cc1 | 11.6µM* | 11.6µM* | ? | -14.7 | -20.7% | -15.2%
CCOc1ccc(N(CC(=O)NCc2ccc(F)cc2)C(=O)c2ccco2)cc1 | ? | 2.1% | 2.6% | -7.5 | -13.9% | -11.5%
Cn1ncc2c(Nc3ccc(O)cc3)nc(Cl)nc21 | -5.3% | -3.1% | ? | 35.5 | -22.6% | ?
SMILES | DT40 TDP1 no CPT | DT40 TDP1 CPT | ELG1 DNA repair | IL-1B inflam inh | HT1080-NT tox | HT1080 IDH1KD tx
CCC(CC)n1c(C)cc(=O)n1C(CC)CC | 4.0% | -2.9% | / | 7.2 | 15.5% | 19.4%
CCc1ccc(OCCOCC(O)CN2CCN(Cc3ccc(Cl)cc3)CC2)cc1 (configuration not stated) | ? | 18.4µM* | -16.5% | -52.9* | ? | ?
CCN1/C(=C/C=C/c2oc3ccc(-c4ccccc4)cc3[n+]2CC)Oc2ccc(-c3ccccc3)cc21 | 0.0731µM* | 0.0073µM* | 11.6µM* | -107.4* | 2.59µM* | 0.92µM*
Cn1c(=O)c2c(nc(OCc3cccnc3)n2Cc2c(F)cccc2Cl)n(C)c1=O | ? | ? | -0.4% | -18.9 | -0.6% | 7.1%
Cc1ccc(N=Cc2c(O)n(-c3ccc4c(c3)OCO4)c(=O)c3ccccc23)cc1 | ? | ? | ? | -25.1 | -0.2% | -3.2%
O=C(NCc1ccccc1)C(C1CC1)n1c(CSCCOc2ccccc2)nc2ccccc21 (configuration not stated) | 16.4µM* | ? | / | -15.8 | ? | ?
CCOC(=O)/C(=C\C=C1/Sc2ccccc2N1CC)C(C)=O | 11.6µM* | ? | ? | ? | -18.6% | -14.5%
CCC(=O)NCc1nc2ccccc2n1Cc1ccccc1 | -15.3% | ? | / | / | / | /

Assay outcomes: PubChem, National Center for Advancing Translational Sciences (NCATS)
